The record followed here is paper PMC4336329 (PLoS ONE, 2015).

Each structure is given as a SMILES string. About 14,000 (4.5%) of roughly 310,000 compounds showed an effect of 50% or more. The effect is printed as a negative number. The entries come from a sample that favours strong results as a whole.
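Note: peak tail current of the secondary pulse compared with the same well before compound.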

For the test, the target named is human ether-à-go-go-related gene (hERG) potassium channel (human, UniProt Q12809). Description: primary screen, population patch clamp on CHO cells stably expressing hERG; higher = less effect of the substance.
Chain of human ether-à-go-go-related gene (hERG) potassium channel (Q12809 whole entry, looked up): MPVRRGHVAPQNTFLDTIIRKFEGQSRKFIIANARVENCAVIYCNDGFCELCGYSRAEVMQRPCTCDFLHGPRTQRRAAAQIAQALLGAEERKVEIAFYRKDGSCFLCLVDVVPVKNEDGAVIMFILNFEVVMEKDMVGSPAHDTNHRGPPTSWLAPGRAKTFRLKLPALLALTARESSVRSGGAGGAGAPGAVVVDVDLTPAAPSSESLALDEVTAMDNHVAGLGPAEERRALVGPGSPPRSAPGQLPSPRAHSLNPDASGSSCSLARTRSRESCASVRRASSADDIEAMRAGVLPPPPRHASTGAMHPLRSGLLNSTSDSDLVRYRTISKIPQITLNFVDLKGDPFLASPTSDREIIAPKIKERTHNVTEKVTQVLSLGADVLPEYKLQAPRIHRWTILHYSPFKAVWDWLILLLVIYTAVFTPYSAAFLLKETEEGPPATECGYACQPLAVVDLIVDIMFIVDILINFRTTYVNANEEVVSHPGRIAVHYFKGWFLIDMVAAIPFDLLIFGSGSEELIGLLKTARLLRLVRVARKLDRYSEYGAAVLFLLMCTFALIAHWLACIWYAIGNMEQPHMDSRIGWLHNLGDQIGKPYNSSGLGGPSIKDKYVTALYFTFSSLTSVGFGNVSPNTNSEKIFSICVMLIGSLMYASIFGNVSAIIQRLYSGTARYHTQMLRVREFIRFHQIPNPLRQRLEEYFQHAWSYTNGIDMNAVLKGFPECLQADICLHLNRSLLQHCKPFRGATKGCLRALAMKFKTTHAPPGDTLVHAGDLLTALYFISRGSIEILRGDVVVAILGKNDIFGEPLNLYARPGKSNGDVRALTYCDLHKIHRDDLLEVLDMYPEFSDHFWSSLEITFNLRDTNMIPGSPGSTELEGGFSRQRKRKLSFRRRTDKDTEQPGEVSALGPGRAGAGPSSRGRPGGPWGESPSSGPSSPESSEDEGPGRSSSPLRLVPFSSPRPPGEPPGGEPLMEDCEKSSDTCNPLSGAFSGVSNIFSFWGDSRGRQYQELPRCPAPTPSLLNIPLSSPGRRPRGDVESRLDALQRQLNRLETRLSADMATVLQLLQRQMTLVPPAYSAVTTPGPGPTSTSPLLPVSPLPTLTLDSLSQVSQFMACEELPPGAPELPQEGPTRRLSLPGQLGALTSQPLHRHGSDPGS
As to `CC1CC(C)CN(CCCNC(=O)c2csc3c2CCCCC3)C1` (centres unmarked), the “hERG current change (%, negative = inhibition) at 10uM” value is -61.2%.
With `O=C(CCc1nc2sc3c(c2c(=O)[nH]1)CCCC3)N1CCN(c2ccccc2)CC1` the figure was 2.7%; with `COc1ccc(C(=S)N2CCCC2)cc1Br`, -7.39%.
With `Cn1c(CNc2nc3ccccc3n2CCN2CCCCC2)nc2ccccc21`, the “hERG current change (%, negative = inhibition) at 10uM” value is on record as -65%.
`Cc1cc(C)c(OCC(=O)OCC(=O)N2CCN(C(=O)c3ccco3)CC2)c(C)c1`: the “hERG current change (%, negative = inhibition) at 10uM” value was -30.4%.
With `CC(C)Cn1c(=O)c2ccccc2n2c(CCC(=O)NC3CCN(Cc4ccccc4)CC3)nnc12` the figure was -39.4%; with `C=CCSc1nnc2c(n1)OC(c1ccco1)Nc1ccccc1-2` (centres unmarked), -7.61%.
Turning to `Cc1ccc(NC(=O)CSc2nnc([C@H](C)NC(=O)OC(C)(C)C)o2)c(C)c1`, the “hERG current change (%, negative = inhibition) at 10uM” value is recorded as -6.67%.
The result for `O=C(CNC(=O)c1cccc(F)c1)OCc1cc(=O)n2cc(Br)ccc2n1` reads -9.66%.
The result for `Cc1cc(O)c(-c2n[nH]c3c2C(c2cccc(O)c2)N(Cc2cccnc2)C3=O)cc1Cl` (centres unmarked) reads 11.4%; that for `CCc1ccccc1NC(=O)C1CCN(C(=O)N2CCOc3ccccc32)CC1`, 1.77%; that for `COCCn1nc2cc(C(=O)NCc3cc(C(F)(F)F)cc(C(F)(F)F)c3)ccc2c1OC`, 21.8%.
With `Cc1cccc(COc2ccc(/C=N/NC(=O)c3nnn(-c4nonc4N)c3C)cc2)c1` the figure was 15.3%; with `COc1cc(C(=O)NNC(=O)c2cc(C)[nH]n2)cc(OC)c1OC`, 18.8%; with `CCOC(=O)C1(CCOc2ccccc2)CCN(Cc2cccc(OC)c2O)CC1`, -70.5%.
`O=C(Cc1cccs1)N=Nc1c(O)[nH]c2ccccc12`: the “hERG current change (%, negative = inhibition) at 10uM” value was determined as 7.07%.
The result for `Cc1ccc(Cl)cc1NC(=O)C1CCCN1S(=O)(=O)c1ccc(-c2ccc(=O)[nH]n2)s1` (centres unmarked) reads -65.4%.
The result for `O=S(=O)(Cc1ccccc1)NCC1CCCN(Cc2cccc3nonc23)C1` (centres unmarked) reads -12.2%.
The result for `CCN1CCC(NC(=O)Nc2cccc(C(F)(F)F)c2)CC1` reads -51.1%.
In the case of `COc1ccc(/C(O)=C2/C(=O)C(=O)N(CCN(C)C)C2c2ccc(OC)c(OC)c2)c(C)c1` (centres unmarked), the “hERG current change (%, negative = inhibition) at 10uM” value is recorded as 11%.
The result for `COc1ccc(C(=O)OCC[N+]2(C)CCOCC2)cc1.[I-]` reads 13.6%.
The result for `COCCCN(C(=S)Nc1cc(C)cc(C)c1)C(C)c1ccncc1` (centres unmarked) reads -41%; that for `CC(=O)c1ccc(N2CCN(C(=O)CCS(=O)(=O)c3ccc4c(c3)CCN4C(C)=O)CC2)cc1`, 3.77%.
With `CCOC(=O)N1CCN(Cc2nc3cc(NC(=O)c4cccs4)ccc3n2CC)CC1` the figure was -55.3%.
Regarding `Cc1ccc(C2(COC(=O)C(C)C)CO2)c(OC(=O)C(C)C)c1` (centres unmarked), the “hERG current change (%, negative = inhibition) at 10uM” value is on record as 2.15%.
The result for `COc1ccc(NC(=S)N(CCN(C)C)C(C)c2ccco2)cc1Cl` (centres unmarked) reads -36.3%; that for `C=CCN1C(=O)NC(=O)/C(=C/c2cc3c4c(c2)CCCN4CCC3)C1=O`, -10.2%.
With `COC(=O)c1ccc(/C=N/N2CCN(Cc3ccccc3Cl)CC2)cc1` the figure was 5.88%.
With `COc1cccc(SCC2CSc3nc4ccccc4c(=O)n32)c1` (centres unmarked) the figure was -22.3%; with `Cc1ccccc1C(OCC(O)CN1CCN(CCO)CC1)c1ccccc1.O=C(O)C(=O)O` (centres unmarked), -12.1%; with `CN1C2CCC1CC(OC(=O)c1ccc([N+](=O)[O-])cc1)C2` (centres unmarked), -67.9%.
For `CN1CCC(NC(=O)Cc2c(F)cccc2Cl)CC1`, the “hERG current change (%, negative = inhibition) at 10uM” value was -1.52%.
The result for `COC(=O)CN1C(c2cccc(Cl)c2)=Nc2ccc(Cl)cc2C1c1ccccc1` (centres unmarked) reads 1.61%.
With `Cc1ccn2cc(-c3cnoc3C)nc2c1` the figure was 6.49%.
The result for `Clc1ccc(Cn2ncc3c(N4CCCC4)ncnc32)cc1` reads -56.7%; that for `Oc1ccc(/C=N/N(Cc2ccccc2)c2ccccc2)cc1`, 35.8%; that for `Cc1ccc(C(=O)N/C(=C\c2cccs2)C(=O)N2CCOCC2)cc1C`, -19%.
`COCCNC(=O)c1cc(-c2ccccn2)nc2ccc(S(=O)(=O)N3CCC(C)CC3)cc12`: the “hERG current change (%, negative = inhibition) at 10uM” value was -61.8%.
The result for `CCn1c2nc(SCCN3CCOCC3)nnc2c2cc(C)cc(C)c21` reads -95.3%.
The result for `O=C(CC(Cc1ccccc1)C(=O)O)Nc1ccccc1` (centres unmarked) reads 25.2%; that for `COc1ccc(CN2CCc3c([nH]c4ccccc34)C2)c(OC)c1C`, -62.4%; that for `COc1ccccc1COCC(O)CNCC1(N2CCCCC2)CCCCC1.O=C(O)C(=O)O` (centres unmarked), -30.9%.
With `CCNc1nc(CN2CCOCC2)nc2sc3c(c12)CCC3` the figure was -7.54%; with `CCC1=C/C(=C/c2sc3ccccc3[n+]2CC)CC(C)(C)C1.[I-]`, 11.5%.
